Most compounds without a hit are left out; they make up all but 0.74% or so of the library.
APEX1 inh: APE1 (human) endonuclease inhibition | P27695 | recombinant APE1, TAMRA/BHQ-2 abasic DNA cleavage fluorescence | Potency, µM (doses to about 65.8 µM), actives largely listed as inhibitors | 350,000 tested, 0.35% active | AID 2517; note: nearly all actives have a fitted effect of over 55% in size
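Measures dequenching upon AP-site incision of a 5'-TAMRA/3'-BHQ-2 THF-containing duplex, 50 nM; human APE1 0.75 nM after 15 min room-temperature exposure to compound; kinetic three-point read at one-minute spacing.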
RECQ1 inh-1: RECQ1 (human) helicase inhibition; Potency, µM (top dose mostly 57.3 µM), usual class: inhibitors; P46063; RECQ1 DNA unwinding, red fluorescence kinetic read; 240,000 tested, 0.54% active; note: nearly all actives have a fitted effect of over 30% in size
Target sequence (P46063 whole entry, looked up): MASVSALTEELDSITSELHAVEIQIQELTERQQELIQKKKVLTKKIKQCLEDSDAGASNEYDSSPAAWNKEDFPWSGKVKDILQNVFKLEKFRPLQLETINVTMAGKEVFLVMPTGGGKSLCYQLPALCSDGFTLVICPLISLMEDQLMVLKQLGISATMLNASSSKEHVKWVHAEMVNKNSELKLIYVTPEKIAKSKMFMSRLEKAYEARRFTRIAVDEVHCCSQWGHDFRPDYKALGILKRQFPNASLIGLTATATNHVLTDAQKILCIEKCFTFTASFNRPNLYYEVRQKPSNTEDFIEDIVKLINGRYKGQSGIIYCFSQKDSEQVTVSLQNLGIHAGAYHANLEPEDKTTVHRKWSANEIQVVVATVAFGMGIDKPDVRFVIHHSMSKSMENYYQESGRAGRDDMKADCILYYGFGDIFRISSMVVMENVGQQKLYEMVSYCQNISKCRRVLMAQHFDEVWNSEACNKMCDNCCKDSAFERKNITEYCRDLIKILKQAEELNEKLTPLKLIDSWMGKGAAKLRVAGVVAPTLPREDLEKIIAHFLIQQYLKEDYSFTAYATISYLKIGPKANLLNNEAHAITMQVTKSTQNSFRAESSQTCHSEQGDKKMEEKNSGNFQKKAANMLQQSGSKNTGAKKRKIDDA
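50 nM RECQ1T1 preincubated 15 min with compound in Tris pH 8.0 buffer with MgCl2, DTT, Tween-20 and 2.5 ug/ml poly(dI-dC); started with 200 nM TAMRA/BHQ-2 forked duplex and 2 mM ATP. Unwinding read as fluorescence (525/598 nm), two reads 2 h apart.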
FEN1 inh: blocks human flap endonuclease 1. Recombinant FEN1 flap cleavage, fluorescence, 15 min. Potency, µM (titrated, usually from 114 µM), usual class: inhibitors. 390,000 tested, 0.35% active; note: nearly all actives have a fitted effect of over 65% in size
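Quantitative HTS format: each compound was titrated, incubated with 10 nM nuclease for 15 min at room temperature, then challenged with flap substrate at 50 nM final. Signal change over 15 min gave concentration–effect curves.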
Tb PGK inh: T. brucei PGK inhibition | P07378 | PGK/GAPDH coupled, Kinase-Glo luminescence, 60 min | Potency, µM (top dose mostly 57.5 µM), most hits filed as inhibitors | 380,000 tested, 0.043% active | AID 602233; note: nearly all actives have a fitted effect of over 60% in size
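Recombinant glycosomal PGK reaction used 1,3-bisphosphoglycerate generated in-well by GAPDH (100nM final) in 100mM TEA pH 7.6, 5mM MgCl2, 0.01% Tween-20. After 60 minutes at room temperature, ATP was read by Kinase-Glo Plus luminescence end-point.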
BLM inh-1: inhibitors of human Bloom syndrome helicase BLM | Potency, µM (top dose mostly 56.1 µM), most hits filed as inhibitors | P54132 | 350,000 tested, 0.2% active | recombinant BLM DNA unwinding, fluorescence dequenching | AID 2528; note: nearly all actives have a fitted effect of over 35% in size
BLM inh-2: confirmation of inhibitors of human Bloom syndrome helicase BLM | shares compounds with BLM inh-1 | BLM DNA unwinding, fluorescence quenching, biochemical | Potency, µM, actives largely listed as inhibitors | 220 tested, 40% active | AID 2585;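 note: strand separation dequenches TAMRA so unwinding raises red fluorescence; series mostly up to about 69 µM; nearly all actives have a fitted effect of over 45% in size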
RECQ1 inh conf: confirmation of human RECQ1 helicase inhibitors | Potency, µM (top dose mostly 229 µM), most hits filed as inhibitors | 610 tested, 28% active | AID 2708 | RECQ1 helicase DNA unwinding, fluorescence | shares compounds with RECQ1 inh-1; note: nearly all actives have a fitted effect of over 45% in size
RECQ1 ADP FP: ADP displacement flagged in RECQ1 inhibitor counter-screen; AID 2711; 530 tested, 27% active; ADP fluorescence polarization displacement counterscreen; shares compounds with RECQ1 inh-1; Potency, µM (titrated, usually from 228 µM), most hits filed as inhibitors; note: nearly all actives have a fitted effect of over 45% in size
RECQ1 inh-2: confirmation of human RECQ1 helicase inhibitors | shares compounds with RECQ1 inh-1 | recombinant RECQ1 DNA unwinding, red fluorescence | Potency, µM (doses to about 119 µM), hits mostly inhibitors | 1,100 tested, 15% active | AID 504841; note: nearly all actives have a fitted effect of over 50% in size
Hits are given with their value; - = inactive; ? = inconclusive; . = not tested or not shown. Calls come from the whole dose curve; as a rule, active = well fitted curve in the direction sought with a large enough effect; inconclusive = small, poorly fitted or top-dose-only effect, or another doubt; inactive = no such curve, though single readings can be large; an effect the other way counts as inactive or inconclusive.

SMILES | APEX1 inh | RECQ1 inh-1 | FEN1 inh | Tb PGK inh | BLM inh-1 | BLM inh-2 | others
Oc1ccc(Nc2nc(NCC3CCCO3)c3ccccc3n2)cc1 (stereo not given) | - | 14µM | ? | - | 16µM | 14µM | RECQ1 inh conf=25µM;RECQ1 ADP FP=?;RECQ1 inh-2=40µM
CC1(C)Cc2c(C#N)c(N3CCN(C(=O)c4ccccc4Cl)CC3)nc(-c3ccco3)c2CS1 | - | - | - | - | 14µM | ?
NS(=O)(=O)c1cccc(NS(=O)(=O)c2ccc(/C=C/C(=O)OCC(=O)c3ccc(Br)cc3)cc2)c1 | - | ? | - | - | - | . | RECQ1 inh-2=-
COc1ccc2nc3cccc(OC)c3nc2c1 | ? | - | ? | - | 3.5µM | -
Cc1cc(OCC(=O)Nc2cc(-c3nc4ncccc4o3)ccc2C)ccc1Cl | . | . | - | - | 28µM | ?
Oc1ccc(CN2CCC(Cc3ccccc3)CC2)c2cccnc12 | - | - | ? | - | 8.9µM | 18µM
Nc1nn2cc(-c3ccc(Br)cc3)nc2c2ccccc12 | - | ? | ? | - | - | . | RECQ1 inh-2=?
C=C1CC[C@@H]2[C@](C)(CC[C@@H](O)[C@]2(C)CO)[C@@H]1C/C=C1/C(=O)OC[C@H]1O | . | . | . | . | . | -
COc1cccc(OC)c1OCCN1CCCC1 | - | . | - | - | - | .
CC(C)C(NC(=O)COc1ccc2ccccc2c1)C(=O)N/N=C/C=C/c1ccccc1 (stereo not given) | - | - | - | - | - | .
Cc1cccc(N(CC(O)CN2CCOCC2)S(=O)(=O)c2ccccc2)c1 (stereo not given) | - | . | - | - | - | .
S=C(Nc1cccc(Cl)c1)Nc1cccc2cnccc12 | - | - | ? | - | 4µM | ?
COC1=C(Nc2ccc(C)cc2)C(=O)c2ccccc2C1=O | ? | ? | - | - | - | . | RECQ1 inh-2=-
O=c1[nH][nH]c2c(N=Cc3ccccc3O)ccc(F)c12 | 8.9µM | ? | 18µM | 16µM | 28µM | ?
O=C(OCC(=O)N1CCN(C(=O)c2ccco2)CC1)c1cc(-c2ccco2)nc2ccccc12 | 16µM | 13µM | ? | ? | 8.9µM | ?
O=C(COC(=O)C1(c2ccc(F)cc2)CCCC1)NCc1ccco1 | - | ? | - | - | 22µM | -
NC(=O)CC1Nc2cccc3cccc(c23)NC1=O (stereo not given) | - | - | - | - | 2.8µM | -
Cc1cc(=O)cc2oc3cc(N)c(-c4c(C)cc(O)cc4O)c(C)c3nc1-2 | ? | - | . | . | 16µM | 20µM
Cc1ccc(NC(=O)c2cc3c([nH]c2=O)CC(c2ccccc2)CC3=O)cc1 (stereo not given) | . | . | - | . | . | .
O=C(CNC(=O)/C=C/c1ccco1)N=Nc1c(O)[nH]c2ccccc12 | 8.4µM | . | - | ? | 20µM | 20µM
O=C1S/C(=C/c2ccc(N3CCOCC3)o2)C(=O)N1Cc1ccc(F)cc1 | - | - | - | - | - | .
Nc1c(C(=O)NCC2CCCO2)sc2nc3c(c(-c4ccco4)c12)CC/C3=C\c1ccco1 (stereo not given) | 2µM | 2.5µM | 3.2µM | ? | 5µM | ?
O=C1OC(Nc2cc(Br)cc3cccnc23)c2ccccc21 (stereo not given) | - | - | - | - | 22µM | -
Cc1cc(=O)[nH]c2cc(N)ccc12 | . | . | - | . | . | .
CCOc1ccc(N2C(=O)CC(N(Cc3ccco3)C(=O)CCC(=O)O)C2=O)cc1 (stereo not given) | - | - | - | - | - | .
Cc1cc(C)n2nc(C(=O)OCC(=O)c3cc(C)n(C)c3C)nc2n1 | - | ? | - | - | - | . | RECQ1 inh-2=?
O=C(O)CSc1cc(C(=O)c2cc(F)ccc2O)cn2c(=O)c3c(-c4ccccc4)csc3nc12 | - | - | ? | ? | 25µM | ?
Cc1cccc(SCc2noc(C(=O)NCC3CCCO3)c2C(=O)O)c1 (stereo not given) | - | - | - | - | - | .
CCn1c(SCC(N)=O)nc2sc3c(c2c1=O)CCN(C)C3 | - | - | - | - | 0.71µM | -

High-throughput results (PubChem BioAssay)
